Assay outcomes from PubChem.
HttQ103 aggreg: inhibitors of mutant huntingtin aggregate formation in PC12 cells; actives 1.1% (n = 220,000); Potency, µM (highest dose often 46.1 µM), actives largely listed as inhibitors; PC12 HttQ103-GFP aggregates, Acumen cytometry, 40 h; also: nearly all actives have a fitted effect of over 60% in size
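Huntingtin Q103 exon 1–GFP aggregates in induced PC12 cells (100 nM tebufenozide) were quantified by cytometry from lysates, with compounds dosed in titration.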
ALDH1A1 block: blocks purified human ALDH1A1 activity; P00352; Purified ALDH1A1, NADH fluorescence, propionaldehyde substrate; Potency, µM (doses to about 75.3 µM), usual class: inhibitors; actives 7.3% (n = 220,000); active = well fitted inhibition curve with a large enough effect, not every such curve was filed as active; inconclusive = small, poorly fitted or top-dose-only effect, or another doubt; inactive = no such curve, though single readings can be large or run the other way
HPGD inh: blocks human HPGD enzyme activity | actives 4.3% (n = 150,000) | AID 894 | P15428 | purified HPGD, NADH fluorescence kinetic, PGE2 substrate | Potency, µM, usual class: inhibitors; active = well fitted inhibition curve with a large enough effect, not every such curve was filed as active; inconclusive = small, poorly fitted or top-dose-only effect, or another doubt; inactive = no such curve, though single readings can be large or run the other way
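20 nM HPGD preincubated 15 min at room temperature with compound in 50 mM Tris-HCl pH 8, 0.01% Tween 20. Started with 1 mM NAD+ and 30 uM prostaglandin E2; NADH fluorescence (360/450 nm) read 5 times over 30-s intervals, last minus first.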
CBFb-RUNX1 inh: inhibitors of human CBF-beta and RUNX1 interaction. Q01196+Q13951. Potency, µM (series often up to 59.8 µM), usual class: inhibitors. 230,000 tested, under 10 active. AID 1477. AlphaScreen CBFb-His/RUNX1-biotin binding, biochemical
Target sequence (Q01196 whole entry, looked up): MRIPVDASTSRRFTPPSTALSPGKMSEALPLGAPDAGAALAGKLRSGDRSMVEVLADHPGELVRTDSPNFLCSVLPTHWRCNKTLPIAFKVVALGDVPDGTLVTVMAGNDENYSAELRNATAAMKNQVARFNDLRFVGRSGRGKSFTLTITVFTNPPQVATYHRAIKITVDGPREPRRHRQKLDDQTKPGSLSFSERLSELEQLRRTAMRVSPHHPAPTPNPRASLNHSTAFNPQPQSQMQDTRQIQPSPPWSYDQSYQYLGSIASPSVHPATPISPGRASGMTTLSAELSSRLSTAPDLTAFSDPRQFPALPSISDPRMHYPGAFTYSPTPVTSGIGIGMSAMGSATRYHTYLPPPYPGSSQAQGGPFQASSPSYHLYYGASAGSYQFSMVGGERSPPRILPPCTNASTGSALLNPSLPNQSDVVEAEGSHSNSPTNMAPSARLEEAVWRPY
Target sequence (Q13951 whole entry, looked up): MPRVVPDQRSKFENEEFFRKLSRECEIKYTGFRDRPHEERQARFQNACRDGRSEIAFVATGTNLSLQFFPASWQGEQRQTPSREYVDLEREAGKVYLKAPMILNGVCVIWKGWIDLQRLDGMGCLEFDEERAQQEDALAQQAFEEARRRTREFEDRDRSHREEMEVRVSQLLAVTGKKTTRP
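Proteins preincubated together for 20 min at RT before compound addition; 15 min later, nickel and streptavidin beads were added and left 90 min prior to AlphaScreen measurement.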
KDM4E inh: blocks human JMJD2E demethylase activity; AID 2147; JMJD2E catalytic domain, FDH-coupled NADH fluorescence (FDH is formaldehyde dehydrogenase); B2RXH2; Potency, µM (top dose mostly 57.1 µM), actives largely listed as inhibitors; actives 1.6% (n = 230,000); active = well fitted inhibition curve with a large enough effect, not every such curve was filed as active; inconclusive = small, poorly fitted or top-dose-only effect, or another doubt; inactive = no such curve, though single readings can be large or run the other way; also: nearly all actives have a fitted effect of over 50% in size
HTT cytoprotect: cytoprotection in Huntington HTT-Q103 PC12 cell model. PC12 HTT-Q103 induced, cytoprotection, ATP luminescence, 40 h. Potency, µM (doses to about 56.4 µM), most hits filed as activators. actives 0.14% (n = 230,000). AID 1471; also: nearly all actives have a fitted effect of over 45% in size
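Huntington model: PC12 line, ecdysone-inducible HTTQ103 exon1–GFP, tebufenozide 100 nM. Test articles in a dose series. Endpoint luminescence from cellular ATP.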
A number is an active result; - = inactive; ? = inconclusive; . = not tested or not shown; [ ] = dose if it differs, or a comment. Hits are enriched below; roughly 9.8% of the tested compounds scored in any of these assays. Unless noted, calls follow the shape of the dose curve; as a rule, active = well fitted curve in the direction sought with a large enough effect; inconclusive = small, poorly fitted or top-dose-only effect, or another doubt; inactive = no such curve, though single readings can be large; an effect the other way counts as inactive or inconclusive.

SMILES	HttQ103 aggreg	ALDH1A1 block	HPGD inh	CBFb-RUNX1 inh	KDM4E inh	HTT cytoprotect
COc1ccc(/C=N/N=C2/CC(C)(C)Cc3n[nH]c(=O)cc32)cc1	?	28µM	.	-	32µM	-[10 µM]
N#C/C(=C\c1coc2ccc(O)cc2c1=O)C(=O)Nc1nc2ccccc2s1	-[9.22 µM]	.	.	-	?	-[10 µM]
O=C(C1CCN(C2CC(=O)N(c3cccc(Cl)c3)C2=O)CC1)N1CCCC1 (stereo unspecified)	-	3.2µM	-	-	-	-
CC(C)N1CCN(Cc2cccn2-c2ccccn2)CC1CCO (stereo unspecified)	-[9.22 µM]	-	.	-	-	-[10 µM]
Cc1cc(C)nc(NC(=O)/C=C/c2ccc3c(c2)OCO3)c1	-	?	?	-	?	-[10 µM]
Cc1ccc(C2=NOC(=O)/C2=C\C=C\c2ccccc2)cc1	-	3.55µM	.	-	?	-[10 µM]
O[C@H]([C@H](O)[C@@H](O)c1nc2ccccc2[nH]1)[C@@H](O)c1nc2ccccc2[nH]1	.	-[13.5 µM]	-	.	.	-[10 µM]
C=CCOC(=O)C(C(C)=O)C(NC(=O)OC)c1cccc(C)c1 (stereo unspecified)	.	-[13.5 µM]	.	-[13.1 µM]	.	?
CCOC(=O)C(=NCCCN(C)C)NNc1ccc(Br)cc1	-	?	-	-	?	-[10 µM]
Clc1ccc(-c2nnc3n2CCCC3)cc1Cl	-	-	32µM	-	-	-
O=C(O)Cn1cc(/C=C/[N+](=O)[O-])c2ccccc21	-	-	.	-	-	.
COC(=O)c1c(NC(=O)CN2CCCc3ccccc32)sc(C)c1C	-	20µM	-	-	?	-[10 µM]
CCC(C)(C)c1ccc(CC(C)CN2C[C@@H](C)O[C@@H](C)C2)cc1 (stereo partly specified)	-	.	.	.	.	-
Cc1cn(C2CC3OCC(NC(=O)C(NC(=O)OC(C)(C)C)C(C)OCc4ccccc4)C3O2)c(=O)[nH]c1=O (stereo unspecified)	.	.	.	-	.	.
Cc1cccn2c(CNCCCOc3cccnc3)c(C(=O)N3CCOCC3)nc12	-[9.22 µM]	-	.	-	?	-[10 µM]
COc1ccccc1NS(=O)(=O)c1cccc(C(=O)NN=C2CCCCCC2)c1	-	12.6µM	-	-	-	-[10 µM]
COc1ccc(CCNC(=O)C2CCN(S(=O)(=O)c3cc(OC)ccc3OC)CC2)cc1	-	?	-	-	-	-[0.074 µM]
Cc1cccc(NC(=S)NNc2ncc(C(F)(F)F)cc2Cl)c1	?	28µM	-	-	-	-[10 µM]
COc1ccc(S(=O)(=O)NC(C)CCc2ccccc2)cc1 (stereo unspecified)	-	0.631µM	.	-	-	-
O=C(Nc1n[nH]c(C2CCCCC2)n1)C1CCCCC1	4.5µM	-	-	-	-	-
CCCC[C@H](O)c1ccccc1	-	.	.	.	.	-
CN(C)c1[nH]c(=O)c(C#N)c2c1CCN2Cc1ccccc1	-	?	13µM	-	-	-[0.074 µM]
CCCCNC(=O)c1onc(CSc2ccc(C(C)C)cc2)c1C(=O)O	-	-	10µM	-	-	-
Cc1ccc[n+](CC(=O)Nc2ccc([N+](=O)[O-])cc2Cl)c1	-	16µM	-	-	-	-[10 µM]
Cn1c(=O)c(C(=O)CCl)c(N)n(CC2CC2)c1=O	-	20µM	-	-[2.36 µM]	-	.
SMILES	HttQ103 aggreg	ALDH1A1 block	HPGD inh	CBFb-RUNX1 inh	KDM4E inh	HTT cytoprotect
Cc1ccc(-n2nnnc2C(Cl)c2nnnn2-c2ccc(C)cc2)cc1	?	-	5.01µM	-	-	-[10 µM]
O=c1cc(CN2CCc3ccccc3C2)nc2sccn12	-[9.22 µM]	?	.	-	-	-[10 µM]
S=c1ccss1	.	2.24µM	6.31µM	.	?	.
CC(C)[C@H](NC(=O)OC(C)(C)C)c1nnc(S(=O)(=O)Cc2c(F)cccc2Cl)o1	10µM	-	5µM	-	-	-
O=C(NCc1ccco1)c1sc2cc(Cl)ccc2c1Cl	-	20µM	16µM	-	-	-[10 µM]
COCCCNC(=O)CSc1nc2ccccc2c(=O)n1CCC(=O)NCCc1ccc(OC)c(OC)c1	-	?	.	-	-	-
NS(=O)(=O)c1ccc(NC(=S)NC2CCCC2)cc1	-	?	14.1µM	-	-	.
O=C1CC(Sc2cccs2)C(=O)N1c1ccccc1 (stereo unspecified)	-[9.22 µM]	13µM	.	-	?	-[10 µM]
N#C/C(=C(\O)c1ccco1)c1ccccn1	-[9.22 µM]	25.1µM	-	-	?	-
CCCN(CCC)C(=O)c1ccc2c(c1)OCO2	-	-	25µM	-	-	-[10 µM]
O=C1C(Cl)=C(Nc2ccc(S(=O)(=O)Nc3ccccn3)cc2)C(=O)c2ccccc21	.	0.63µM	2.8µM	.	.	-[10 µM]
CC1(C)CC(=O)c2sc(NC(=O)Cc3cccs3)nc2C1	?	0.79µM	-	-	-	-[10 µM]
O=[N+]([O-])c1ccc(N2CCCCC2)nc1N1CCCCC1	-[9.22 µM]	0.32µM	.	?	-	-[10 µM]
CN1C(=O)CSc2ccc(NC(=O)N3CCN(c4ccccn4)CC3)cc21	?	?	-	-	?	-[10 µM]
CN(C)c1ccnc(Oc2ccc(C(C)(C)C)cc2)c1C#N	-	?	35µM	-	-	-[10 µM]
Nc1c(S(=O)(=O)c2cccs2)c2nc3ccccc3nc2n1CC1CCCO1 (stereo unspecified)	0.0022µM	?	?	-	?	.
CN1CCN(CCCCOc2ccc(F)cc2)CC1	-	?	?	-	-	-
CCNc1ccc(Br)cc(C(=O)/C=C/c2c(Cl)cccc2Cl)c1=O	?	7.9µM	8.9µM	?	?	-[10 µM]
CCOC(=O)C1(Cc2cccc(F)c2)CCN(C(=O)C2CCCO2)CC1 (stereo unspecified)	-[9.22 µM]	-	.	-	-	-[10 µM]
COc1ccc(C(=O)/C=C/Nc2ccc([N+](=O)[O-])cc2)cc1	-	40µM	-	-	-	.
CC(=O)c1ccc(NC(=O)c2ccc(CNc3c(N4CCOCC4)c(=O)c3=O)cc2)cc1	-[9.22 µM]	.	.	-	-	-[10 µM]
CC1(C)CC(=O)C=C(Nc2ccc(Br)cn2)C1	-	?	-	-	-	-[10 µM]
Cc1cccc(COc2ncnc3nc[nH]c23)c1	-	-	-	-	-	.
Cc1ccc(-n2c(Cc3cccn3C)nnc2SCC(=O)Nc2nnc(C)s2)cc1	?	-	-	-	-	-[10 µM]
COc1ccccc1C(=O)Nc1ccc(Br)cc1C	-[9.22 µM]	-	.	-	-	-[10 µM]
COc1cc(/C=N/NC(=O)CSc2n[nH]c(=O)[nH]c2=O)cc(OC)c1O	-	?	.	-	-	-
